Shown are actives, neighbours in structure and some others; about 4% of the full set was active somewhere.
tim23-1 inh = growth inhibitors of tim23-1 mutant yeast, primary screen, luminescence, uHTS; S. cerevisiae tim23-1 growth, BacTiter-Glo luminescence, 24 h; inhibition, % at 20 µM; 1.3% of 330,000 active;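 active = growth inhibition of the mutant yeast at or above 50%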;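 also: temperature-sensitive mutant grown at 25 °C; plate controls were DMSO-treated mutant yeast for no effect and medium wells lacking yeast for full effect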
NALP1 yeast inh = NALP1 inflammasome inhibitors in reconstituted yeast, colorimetric, S. cerevisiae, triplicate retest. S. cerevisiae NALP1/ASC/caspase-1 growth, X-gal OD620, 72 h. inhibition, % at 10 µM. 0.61% of 280,000 active. AID 2071, 2009; in the data active = inhibition mostly above about 24%, no sharp cut-off; inactive = mostly below about 32%
tim10-1 inh = growth inhibitors of tim10-1 mutant yeast, primary screen, luminescence, uHTS | 2.2% of 330,000 active | inhibition, % at 20 µM | S. cerevisiae tim10-1 ts strain growth, BacTiter-Glo, 24 h;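 active = inhibition of at least 40%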;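 also: mutant grown at 25 °C; 0% = DMSO wells with yeast and 100% = wells holding no yeast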
TIM10 inh = growth inhibitors of isogenic TIM10 control yeast, primary screen, counter-screen for tim10-1 yeast inhibitor project, luminescence, uHTS; S. cerevisiae TIM10 strain growth, BacTiter-Glo luminescence, 24 h; inhibition, % at 10 µM; 1.4% of 330,000 active; AID 463195, 2010;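 active = inhibition of 40% or more at the single tested concentration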;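 also: wild-type TIM10 isogenic control strain grown at permissive 25 °C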
NALP3 yeast inh = NALP3 inflammasome inhibitors in reconstituted yeast, primary screen, luminescence, uHTS | Yeast reconstituted NLRP3/ASC/caspase-1, beta-gal luminescence, 24 h | inhibition, % at 10 µM | 0.39% of 330,000 active;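 active = inhibition of 50% or more; inactive = inhibition below 50%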;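 also: plate controls were induced DMSO wells for no effect and uninduced yeast grown without galactose for full effect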
tim10-1 confirm = growth inhibitors of tim10-1 mutant yeast, confirmation, single concentration, luminescence, S. cerevisiae | shares compounds with tim10-1 inh | S. cerevisiae tim10-1 ts strain growth, BacTiter-Glo, 24 h | inhibition, % at 20 µM | 56% of 7,400 active | AID 463213, 2010;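 active = inhibition of yeast growth at or above a set limit in either of two repeat tests at 20 µM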;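 also: tim10-1 mutant grown at permissive 25 °C to find synthetic lethal compounds; 0% = DMSO yeast wells and 100% = medium wells without yeast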
TIM10 conf = growth inhibitors of wild-type TIM10 yeast, confirmation, counter-screen for tim10-1 synthetic lethality project, single concentration, luminescence, S. cerevisiae. shares compounds with TIM10 inh. inhibition, % at 10 µM. 63% of 4,600 active. AID 463215, 2010. S. cerevisiae tim10 strain growth, BacTiter-Glo luminescence, 24 h;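 active = inhibition of yeast growth at or above a set limit in either of two replicates at 10 µM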;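 also: this counterscreen used the strain with wild-type TIM10; 0% = yeast with DMSO and 100% = medium wells lacking yeast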
Numbers without * were called inactive; nt = no result shown.

SMILES | tim23-1 inh | NALP1 yeast inh | tim10-1 inh | TIM10 inh | NALP3 yeast inh | tim10-1 confirm | TIM10 conf
O=C(Nc1nc2ccccc2n1CCN1CCOCC1)c1ccccc1 | 18 | -36 | 8 | -2 | 7 | nt | nt
c1ccc2c(c1)OCCOCCOCCOCCOc1ccccc1OCCOCCOCCO2 | 29 | 34 | 22 | 12 | -9 | nt | nt
COc1cc(OC)cc(-c2sc3ccc(OC)cc3c2C#CC2(N)CCCCC2)c1 | 12 | nt | 44* | 45* | 33 | 18 | 26
Cc1nnc(N/N=C/c2cc([N+](=O)[O-])c(N3CCC(C)CC3)cc2N2CCC(C)CC2)n1N | 33 | 9 | 34 | 27 | 16 | nt | nt
Cc1cccc(/C=C2\Oc3cc(OS(C)(=O)=O)ccc3C2=O)c1 | 46 | 36 | 47* | 43* | 22 | 37* | -22
CCOC(=O)C(CC(=O)O)=C(c1ccccc1)c1ccccc1 | 12 | 21 | 8 | -5 | 12 | nt | nt
COc1cccc(N2CCN(C3CC(=O)N(c4ccc(Cl)c(Cl)c4)C3=O)CC2)c1 (stereo not given) | 4 | 13 | 55* | 41* | -10 | 31* | 40*
Cc1cccc(CN2C(=O)[C@H]3Cc4c([nH]c5ccccc45)C(C)(C)N3C2=O)c1 | 48 | nt | 44* | 43* | -5 | 35* | 35*
CCN(CC)CCCNC(=O)CCc1c(C)n(CC)c2cc(-c3ccccc3OC)nn2c1=O | -5 | 22 | -3 | 3 | 9 | nt | nt
CCCc1c(C(=O)N/N=C/c2cccc3ccccc23)nnn1-c1nonc1N | -1 | 14 | 4 | -4 | 12 | nt | nt
Cn1cc(CCC(=O)N2CCCC(N3CCN(c4ccccc4F)CC3)C2)cn1 (stereo not given) | 5 | -13 | -10 | 7 | 7 | nt | nt
N#C/C(=C\C=C\c1ccccc1[N+](=O)[O-])C(=O)NC1CCCCC1 | 30 | 9 | 55* | 43* | 13 | 47* | 53*
CCN1CCN(CCNC(=O)CCCn2nc(C)c3c(C)n(-c4ccc(C)cc4)nc3c2=O)CC1 | 9 | -1 | -10 | 8 | 12 | nt | nt
CCOC(=O)c1ccc(N2C(=O)CC(N3CCCC(C)C3)C2=O)cc1 (stereo not given) | 28 | 105* | 66* | 46* | 7 | 66* | 47*
CCOC(=O)c1cnc2ccc(C(=O)OC)cc2c1Nc1ccc2c(c1)OCCO2 | 18 | -5 | 2 | 25 | 0 | nt | nt
CCCOC(=O)c1ccc(NC(=O)c2ccoc2C)cc1 | 10 | 30 | -1 | -2 | 27 | nt | nt
O=C(Nc1nc2nc(-c3ccccc3)cc(-c3ccccc3)n2n1)c1ccco1 | 39 | 40 | 43* | 60* | 41 | 27 | 14
FC(F)Sc1ccc(NC(=S)NCc2ccccc2)cc1 | 44 | 8 | 48* | 56* | 17 | 41* | 44*
COc1ccc(C2CC2/C(=N/OC(=O)c2cccs2)c2ccccc2)cc1 (stereo not given) | 45 | 4 | 63* | 63* | 28 | 59* | 64*
Cc1onc(-c2ccccc2Cl)c1C(=O)O/N=C(\N)c1ccc([N+](=O)[O-])o1 | 39 | -9 | 49* | 44* | 13 | 28 | 44*
CC(C)CN1C(=O)/C(=C/c2ccco2)NC1=S | 18 | 21 | 22 | 22 | 9 | nt | nt
O=[N+]([O-])c1ccc(S(=O)(=O)c2ccccc2)nc1 | 47 | 21 | 64* | 60* | -32 | 58* | 52*
Cc1ccc2c(c1)sc(-c1ccc(N(C)C)cc1)[n+]2C | 48 | 20 | 70* | 85* | 7 | 74* | 82*
COc1ccc(/C=C/C(=O)C2(O)CCCCC2)cc1OC | 41 | 0 | 47* | 44* | 15 | 40* | 31*
CCOc1ccc(NS(=O)(=O)c2ccc(NS(=O)(=O)c3ccccc3)cc2)cc1 | 22 | 4 | 7 | -1 | -6 | nt | nt
SMILES | tim23-1 inh | NALP1 yeast inh | tim10-1 inh | TIM10 inh | NALP3 yeast inh | tim10-1 confirm | TIM10 conf
O=C(NN1C(=O)/C(=C/c2cccnc2)SC1=S)C(c1ccccc1)c1ccccc1 | 41 | 9 | 49* | 42* | 20 | 41* | 21
COc1ccc(C(=O)/C=C/c2ccc(OC3CSC3)cc2)cc1OC | 30 | -6 | 42* | 42* | 14 | 28 | 10
CCC(=NCc1ccco1)c1c(C(F)(F)F)[nH]n(-c2nc3ccccc3s2)c1=O | 19 | 42 | 65* | 44* | 19 | 63* | 41*
COc1cccc(-c2[nH]nc3c2C(c2ccc(C)o2)C(C#N)=C(N)O3)c1 (stereo not given) | 42 | 10 | 45* | 52* | 18 | 32 | 19
Cc1ccc(S(=O)(=O)NNC(=O)c2ccncc2)cc1 | 10 | 18 | 8 | -4 | -2 | nt | nt
N/C(=N\OC(=O)c1ccc2c(c1)OCO2)c1cccc([N+](=O)[O-])c1 | 23 | 1 | 48* | 44* | 8 | 33* | 26
CCOC(=O)c1sc(NC(=S)NC(=O)CC(C)C)cc1C | 7 | 6 | 53* | 58* | 12 | 42* | 51*
O=C(CNC(=O)c1ccc(Cl)c([N+](=O)[O-])c1)OCN1C(=O)c2ccccc2C1=O | 20 | nt | 11 | 5 | 4 | nt | nt
CC(C)C[C@H]1CN=C(Nc2ccccc2)N1CC1CCC(C(C)(C)C)CC1 (stereo not given in full) | 50 | nt | 43* | 42* | 33 | 32* | 42*
COC(C/C=C\C(=O)[C@H](C)OCc1ccccc1)OC | 41 | nt | 44* | 42* | 5 | 42* | 26
COc1cccc(-c2nn(C)c3sc(C(=O)N4CCN(c5ccccn5)CC4)cc23)c1 | 30 | -5 | 43* | 41* | 17 | 32* | -16
O=C(Nc1ccc(OC(F)F)cc1)Nc1cccc(C(F)(F)F)c1 | 44 | -4 | 57* | 63* | 23 | 51* | 52*
COC(C(=O)N1CCC(CCC(=O)Nc2ccccc2)CC1)c1ccccc1 (stereo not given) | 11 | 3 | 6 | 9 | -5 | nt | nt
OCCN1CCN(C2CCC(c3ccc(F)cc3)c3ccc(F)cc32)CC1 (stereo not given) | 27 | nt | 13 | 17 | 23 | nt | nt
Cc1nc(N2CCC(C)CC2)c2oc3ccccc3c2n1 | 46 | 7 | 49* | 46* | 2 | 27 | 47*
COc1ccc(C2CC(=O)C(C(c3ccc(O)cc3)C3C(=O)CC(c4ccc(OC)cc4)CC3=O)C(=O)C2)cc1 (stereo not given) | 17 | -3 | 27 | 22 | 1 | nt | nt
CSc1nc2nccc(-c3ccc(Cl)cc3)n2n1 | -6 | 7 | 10 | 1 | -12 | nt | nt
